Screens deposited in PubChem BioAssay by National Center for Advancing Translational Sciences (NCATS).
Shown are actives, neighbours in structure and some others; about 6.2% of the full set was active somewhere.
RORg inh: qHTS for inhibitors of ROR gamma transcriptional activity | Nuclear receptor ROR-gamma (Mus musculus), P51450 | Drosophila S2 Gal4-RORgamma UAS-luciferase reporter, 20 h | Potency, µM (titrated, usually from 53.6 µM), without a hit: at the highest dose activity change, negative = inhibition, most hits filed as inhibitors | 310,000 compounds, 5.4% hits | AID 2551, 2010; further: nearly all actives have a fitted effect of over 60% in size
Target sequence (P51450 whole entry, looked up, the tested form may be a part): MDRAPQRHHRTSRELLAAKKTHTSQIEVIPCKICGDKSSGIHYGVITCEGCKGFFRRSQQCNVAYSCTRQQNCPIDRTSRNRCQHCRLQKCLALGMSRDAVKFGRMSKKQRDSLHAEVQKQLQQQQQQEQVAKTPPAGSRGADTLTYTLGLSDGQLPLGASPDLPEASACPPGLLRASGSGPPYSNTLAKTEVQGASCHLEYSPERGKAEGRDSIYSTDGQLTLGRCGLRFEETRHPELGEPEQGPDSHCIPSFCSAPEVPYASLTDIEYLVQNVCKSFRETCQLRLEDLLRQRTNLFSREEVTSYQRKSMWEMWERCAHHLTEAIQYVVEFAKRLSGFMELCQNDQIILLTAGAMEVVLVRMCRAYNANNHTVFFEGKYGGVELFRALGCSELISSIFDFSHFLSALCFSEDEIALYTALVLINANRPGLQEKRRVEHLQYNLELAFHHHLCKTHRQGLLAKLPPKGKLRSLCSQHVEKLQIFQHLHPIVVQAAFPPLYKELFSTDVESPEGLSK
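In this cell-based reporter format, copper sulfate (700 uM final) drives Gal4–ROR gamma fusion expression from a metallothionein promoter in Drosophila Schneider cells; compounds preincubated 1 hr, reporter read after 20 hr at ambient temperature.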
Luc counter: Counterscreen for Luciferase (Kinase-Glo TM) Inhibition | Luciferin 4-monooxygenase (Photuris pensylvanica), Q27757 | Kinase-Glo luciferase, ATP luminescence, 8 min | Potency, µM (top dose mostly 38.3 µM), for inactives: top-dose activity change, negative = inhibition, actives largely listed as inhibitors | 200,000 compounds, 0.28% hits; further: nearly all actives have a fitted effect of over 60% in size
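Luminescence was the read-out, taken after 8-minute incubation at ambient temperature. Luciferase turned over luciferin with 10 uM ATP in imidazole pH 7.2 buffer containing KCl, MgCl2, Tween 20 and BSA.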
Gal4-VP16 FLuc: VP16 counterscreen qHTS for inhibitors of ROR gamma transcriptional activity; Drosophila S2 Gal4-VP16 UAS-luciferase, luminescence, 20 h; Potency, µM (doses to about 53.6 µM), for inactives: at the highest dose activity, negative = inhibition, most hits filed as inhibitors; 310,000 compounds, 3.5% hits;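 further: Gal4-VP16 expression switched on by copper sulfate through the metallothionein promoter; nearly all actives have a fitted effect of over 50% in size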
The depositor's hits bear a star; [ ] = another dose, or the depositor's remark. The call rests on the fitted dose curve; in most records, active means well fitted curve in the direction sought with a large enough effect; inconclusive means small, poorly fitted or top-dose-only effect, or another doubt; inactive means no such curve, though single readings can be large; an effect the other way counts as inactive or inconclusive. On the % scale 0 is the no-effect control and ±100 the full control effect; potency means the concentration at half of the fitted maximal effect.

How did CCCCCCCn1c(NC(=O)CC)nc2ccccc21 do in these assays?
RORg inh: 0.089µM*; Gal4-VP16 FLuc: 0.63µM*

What do the screens show for `CCN1CNC(=S)N(c2cc(C)ccc2C)C1`?
RORg inh: inconclusive; Luc counter: -2%; Gal4-VP16 FLuc: -29%

How did CCC(=O)Nc1nc(CC(=O)Nc2ccccc2OC)cs1 do in these assays?
RORg inh: 18%; Luc counter: 0%; Gal4-VP16 FLuc: 2%

Results for O=C(O)c1ccc(C[n+]2c(-c3ccccc3)csc2Nc2ccccc2)cc1 ?
RORg inh: 5.6µM*; Luc counter: -1%; Gal4-VP16 FLuc: -17%

What do the screens show for `CCCCOc1ccc(C(=O)CCN2CCOCC2)cc1`?
RORg inh: inconclusive; Luc counter: -4%; Gal4-VP16 FLuc: inconclusive

What do the screens show for `O=C(CCN1CCCCC1)c1ccccc1`?
RORg inh: 7%; Luc counter: 2%; Gal4-VP16 FLuc: 0%

Results for Cc1cccc(CN2CCC(C(=O)Nc3cccc(-c4cccc(F)c4)c3)CC2)n1 ?
RORg inh: 7.1µM*; Gal4-VP16 FLuc: inconclusive

What do the screens show for `CC1(CCc2ccccc2)NC(=O)N(CC(=O)O)C1=O` (stereo not drawn)?
RORg inh: 3%; Gal4-VP16 FLuc: 11%

Results for CS(=O)(=O)N1CCc2cc(S(=O)(=O)Nc3ccc4c(c3)OCCO4)ccc21 ?
RORg inh: inconclusive; Luc counter: 2%; Gal4-VP16 FLuc: 18µM*

How did Cc1ccc(NC(=O)c2nc[nH]c2C(=O)N[C@@H](C)C(=O)OC(C)(C)C)cc1 do in these assays?
RORg inh: 6.3µM*; Gal4-VP16 FLuc: inconclusive

Results for CCOC(=O)C1CCN(S(=O)(=O)c2cccc(-c3cn4cccc(C)c4n3)c2)CC1 ?
RORg inh: 16%; Luc counter: -1%; Gal4-VP16 FLuc: -2%

What do the screens show for `CC(=O)N(C)c1ccc(OCC(O)Cn2c3ccc(Cl)cc3c3cc(Cl)ccc32)cc1` (stereo not drawn)?
RORg inh: 20µM*; Luc counter: 1%; Gal4-VP16 FLuc: 4%[0.365 µM]

Results for O=C(C#Cc1ccccc1)c1ccco1 ?
RORg inh: 2.8µM*; Gal4-VP16 FLuc: 3.2µM*

How did COc1ccc(-n2c(=S)[nH]c3cc(C(=O)NCCCN4CCOCC4)ccc3c2=O)cc1 do in these assays?
RORg inh: -42%; Gal4-VP16 FLuc: -5%

What do the screens show for `CCN(CC)CCNC(=O)c1cc2c(-c3ccc(Cl)cc3)nn(C)c2s1`?
RORg inh: inconclusive; Luc counter: 15%; Gal4-VP16 FLuc: -26%

How did CCOc1cc(NC(=S)NCC2CCCO2)c(OCC)cc1NC(=O)c1cccc(F)c1 (stereo not drawn) do in these assays?
RORg inh: 3.5µM*; Luc counter: -4%; Gal4-VP16 FLuc: 4.5µM*

What do the screens show for `Cc1ccc2nc(-c3ccncc3)cc(C(=O)NCCc3ccc(F)cc3)c2c1`?
RORg inh: -32%; Luc counter: -2%; Gal4-VP16 FLuc: -11%

What do the screens show for `O=C(N/N=C\c1ccc(S(=O)(=O)O)o1)c1ccc2c(c1)OCO2`?
RORg inh: -18%; Gal4-VP16 FLuc: -5%

What do the screens show for `COC(=O)CN1C(c2ccccc2O)Nc2ccc(Br)cc2C1c1ccccc1` (stereo not drawn)?
RORg inh: -36%; Luc counter: -2%; Gal4-VP16 FLuc: 0%

Results for Cc1cccc(NC(=S)NCc2ccccn2)c1 ?
RORg inh: 5µM*; Luc counter: -1%; Gal4-VP16 FLuc: inconclusive

What do the screens show for `CCOC(=O)Cn1c(C)[n+](CC(=O)c2ccccc2)c2ccccc21`?
RORg inh: 37%; Gal4-VP16 FLuc: -2%

Results for CC1CC(C)(C)NC(=S)N1CCCC(=O)NCc1ccccc1 (stereo not drawn) ?
RORg inh: inconclusive; Luc counter: -5%; Gal4-VP16 FLuc: 13%

How did O=C(NC(=S)Nc1ccccc1O)c1ccccc1Cl do in these assays?
RORg inh: 7.1µM*; Luc counter: 2%; Gal4-VP16 FLuc: inconclusive

What do the screens show for `CC(C)n1cc(/C=N\NC(=O)c2cc3c(ccc4ccccc43)o2)c2ccccc21`?
RORg inh: inconclusive; Luc counter: -2%; Gal4-VP16 FLuc: -25%

Results for COc1cc(C(=O)Nc2nnc(C)s2)cc(OC)c1OC ?
RORg inh: 7.1µM*; Luc counter: 2%; Gal4-VP16 FLuc: 6%

How did CCOC(=O)c1cc2c(N)c(C(=O)c3ccc(Br)cc3)sc2[nH]c1=O do in these assays?
RORg inh: 31%; Luc counter: -3%; Gal4-VP16 FLuc: -13%

How did CC(=O)OCCCNc1cc(Sc2ccc(C)cc2)c2nonc2c1[N+](=O)[O-] do in these assays?
RORg inh: -41%; Luc counter: 2%; Gal4-VP16 FLuc: inconclusive

Results for Oc1cc2c(cc1C(c1ccc(Br)cc1)N1CCCC1)OCO2 (stereo not drawn) ?
RORg inh: -3%; Luc counter: 2%; Gal4-VP16 FLuc: 8%

Results for COc1ccc(OCC2Cc3c(-c4ccccc4)nc4c(c3CO2)CN(CCOc2ccccc2)CC4)cc1 (stereo not drawn) ?
RORg inh: 16%[10 µM]; Gal4-VP16 FLuc: -3%[10 µM]

How did COc1ccc(C(=O)N2CCC[C@@]3(CCN(Cc4cc(C(F)(F)F)cc(C(F)(F)F)c4)C3)C2)cc1 do in these assays?
RORg inh: 27%; Luc counter: -1%; Gal4-VP16 FLuc: -3%

How did Nc1c(C(=O)Nc2ccc(S(=O)(=O)N3CCCC3)cc2)sc2nc3ccc(OC(F)(F)F)cc3cc12 do in these assays?
RORg inh: 16µM*; Luc counter: -3%; Gal4-VP16 FLuc: 10µM*

What do the screens show for `COc1ccccc1N(CC(=O)NCCN1CCOCC1)S(=O)(=O)c1ccccc1`?
RORg inh: 2%; Gal4-VP16 FLuc: -3%

How did Cc1cccc(NC2=NC(=S)N(CC#N)C23CCCCC3)c1 do in these assays?
RORg inh: 11µM*; Luc counter: 1%; Gal4-VP16 FLuc: inconclusive

What do the screens show for `N=C(N)SCc1cccc2c(=O)cc(-c3ccccc3)oc12`?
Luc counter: -2%[7.66 µM]

Results for C=CCN(CC=C)S(=O)(=O)c1ccc(NC(=S)NC(=O)c2ccco2)cc1 ?
RORg inh: 0%; Luc counter: -4%; Gal4-VP16 FLuc: inconclusive

Results for Cc1cnc(=O)[nH]c1SCc1ccccc1F ?
RORg inh: 14%; Gal4-VP16 FLuc: -12%

How did COc1ccc(Cn2c(SCc3ccccc3C)nc3cc(OC)c(OC)cc3c2=N)cc1 do in these assays?
RORg inh: inconclusive; Luc counter: -2%; Gal4-VP16 FLuc: 22µM*

How did NC(=O)N/N=C/c1cn(CC(=O)Nc2ccc(F)cc2)c2ccccc12 do in these assays?
RORg inh: 32%; Gal4-VP16 FLuc: -5%

What do the screens show for `O=C(Nc1ccc2[nH]c(=S)sc2c1)c1ccccc1`?
RORg inh: -23%; Luc counter: 0%; Gal4-VP16 FLuc: 10%

Results for CC1(C)OC2CC3C4CCC5=CC(=O)C=C[C@@]5(C)[C@]4(F)C(O)C[C@@]3(C)[C@]2(C(=O)CO)O1 (stereo partly drawn) ?
RORg inh: 19%; Luc counter: 3%; Gal4-VP16 FLuc: 7%

How did CC(C)c1ccc(NC(=S)NN2C(C)CCCC2C)cc1 (stereo not drawn) do in these assays?
RORg inh: 1.6µM*; Luc counter: 1%; Gal4-VP16 FLuc: 6.3µM*

What do the screens show for `O=C(c1nsnc1-c1ccccc1O)N1CCCCC1`?
RORg inh: 7%; Luc counter: 5%; Gal4-VP16 FLuc: 9%

What do the screens show for `CC(C)/C=N/Nc1nc(-c2ccc(Br)cc2)cs1`?
RORg inh: inconclusive; Luc counter: 1%; Gal4-VP16 FLuc: -28%

What do the screens show for `COc1ccc(-c2sc(NC(C)=O)nc2-c2ccccc2)cc1`?
RORg inh: 14%; Luc counter: 3%; Gal4-VP16 FLuc: 4%

What do the screens show for `CCOc1ccc(CNC(=S)N/N=C/c2cccnc2)cc1`?
RORg inh: 7.9µM*; Luc counter: 1%; Gal4-VP16 FLuc: inconclusive
